This passage reports outcome and AC50 results from PubChem BioAssay (EPA / NIEHS).

A short description of assay [1]: CCTE_Mundy_HCI_Cortical_Synap_Neur_Matur_BPCount: CCTE's Synaptogenesis and Neurite Maturation Assay in rat cortical cells for Branch Point Count, Mundy Lab (AID 2284211). In a few lines: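 Branch point number is quantified by automated imaging of fluorescently labelled neurites and synapses in rat primary cortical neurons exposed from DIV 7 to DIV 12. Activity is analysed relative to DMSO negative control.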

The nature of assay [2]: CCTE_Mundy_HCI_Cortical_NOG_NeuriteCount: CCTE's Neurite Outgrowth Assay in rat cortical cells for Neurite Count, Mundy Lab (AID 2284212).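 Further: cells fixed about two days after chemical exposure began.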 In a few lines:
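Neurite number per cell from high-content imaging of betaIII-tubulin immunostaining, with Hoechst nuclear counterstain.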

The nature of assay [3]: CCTE_Mundy_HCI_Cortical_NOG_NeuriteLength: CCTE's Neurite Outgrowth Assay in rat cortical cells for Neurite Length, Mundy Lab (AID 2284213).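 On AC50: neurites imaged about 48 to 50 h after chemical exposure began.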 In a few lines: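 Neurite length was read by high-content imaging of βIII-tubulin-labelled neurites in rat primary cortical cultures. Activity was fitted relative to DMSO.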
Assay [4] in a line: CCTE_Mundy_HCI_Cortical_Synap_Neur_Matur_NeuriteLength: CCTE's Synaptogenesis and Neurite Maturation Assay in rat cortical cells for Neurite Length, Mundy Lab (AID 2284214). In a few lines: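 Rat primary cortical cells were plated, treated with AraC at DIV 5 to arrest glial growth, then chemical-dosed with media change at DIV 7 through DIV 12. Fixed cells stained for MAP2, synaptophysin and Hoechst; neurite length quantified by high-content imaging.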

A short description of assay [5]: CCTE_Mundy_HCI_Cortical_Synap_Neur_Matur_NeuriteSpotCountPerNeuron: CCTE's Synaptogenesis and Neurite Maturation Assay in rat cortical cells for Neurite Spot Count per Neuron Count, Mundy Lab (AID 2284215). Put shortly: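 Rat primary cortical cultures given AraC at DIV 5, dosed from DIV 7 to DIV 12 with media change. Fixed, stained for MAP2, synaptophysin and Hoechst; neurite-associated synaptophysin puncta per neuron quantified by high-content imaging versus DMSO.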

Assay [6] can be described thus: CCTE_Mundy_HCI_Cortical_Synap_Neur_Matur_SynapseCount: CCTE's Synaptogenesis and Neurite Maturation Assay in rat cortical cells for Synapse Count, Mundy Lab (AID 2284218). In a few lines:
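Rat primary cortical cells in 96-well plates received AraC at DIV 5 and were dosed with chemicals at DIV 7 with media change, through DIV 12 (288.33 h). Synapses per neuron counted by high-content imaging of MAP2/synaptophysin/Hoechst staining, versus DMSO baseline.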

Assay [7] in a line: CCTE_Mundy_HCI_Cortical_Synap_Neur_Matur_NeuriteCount: CCTE's Synaptogenesis and Neurite Maturation Assay in rat cortical cells for Neurite Count, Mundy Lab (AID 2284222).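 On outcome: exposure from day 7 to day 12 in vitro with readout at day 12.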 In a few lines:
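Rat primary cortical cells; AraC added at DIV 5, chemicals dosed with media change at DIV 7 through DIV 12. MAP2/synaptophysin/Hoechst immunostaining, high-content imaging of neurite number; fitted relative to DMSO.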

A short description of assay [8]: TAMU_PeakParms_SingleDonor1434_Chronotropy: Texas A&M University (TAMU) 1.5-hr Human Induced Pluripotent Stem Cell (iPSC)-derived Cardiomyocytes Calcium (Ca+2) Flux Assay for Cardiotoxicity: Chronotropy (changes in peak frequency) (AID 2284217). The settings on record: actives raise or lower the signal. Put shortly:
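iPSC-derived cardiomyocytes (single donor 1434) dosed at 0.2, 1, 10 and 100 uM in 0.5% DMSO for 1.5 h at 37C; Ca2+ dye fluorescence gave average beat frequency. Zero-beat points removed; bidirectional fit versus DMSO, POD as EC05.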

The nature of assay [9]: CCTE_Mundy_HCI_hN2_NOG_NeuriteCount: CCTE's Neurite Outgrowth Assay in human hN2 cells for Neurite Count, Mundy Lab (AID 2284219; active means hit-call score of the fitted dose curve at least 0.9, where 1 is the maximum). In a few lines:
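In this morphology assay, hNP1-derived neurons received test chemical 2 h post-plating and were fixed two days later in warm paraformaldehyde/sucrose containing Hoechst 33342. Neurites, labelled by rabbit anti-βIII-tubulin (1:800) and Alexa Fluor-488 (1:500), were counted automatically.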

Assay [10] can be described thus: CCTE_Mundy_HCI_hN2_NOG_NeuriteLength: CCTE's Neurite Outgrowth Assay in human hN2 cells for Neurite Length, Mundy Lab (AID 2284220; active means hit-call score of the fitted dose curve at least 0.9, where 1 is the maximum). Put shortly: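 Read-out is neurite length from high-content imaging of βIII-tubulin/Alexa Fluor-488-labelled neurons, referenced to DMSO controls.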
The nature of assay [11]: CCTE_Mundy_HCI_hN2_NOG_NeuronCount: CCTE's Neurite Outgrowth Assay in human hN2 cells for Neuron Count, Mundy Lab (AID 2284221; active means hit-call score of the fitted dose curve at least 0.9, where 1 is the maximum). In a few lines:
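Read-out is the number of betaIII-tubulin-positive neurons imaged by automated high-content analysis, with DMSO as negative control.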

Assay [12] can be described thus: CCTE_Mundy_HCI_hNP1_Pro_ResponderAvgInten: CCTE's Proliferation Assay in human neuroprogenitor cells, Mundy Lab (AID 2284224; active means hit-call score of the fitted dose curve at least 0.9, where 1 is the maximum;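 further: human neural progenitor cells hNP1 derived from WA09 embryonic stem cells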). Put shortly: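 Proliferation read as average intensity of BrdU-positive cells, imaged at 26.25 h post-dosing: chemical exposure started after 40–44 h culture, BrdU during final 4 h, paraformaldehyde fixation. Positive-direction fit relative to DMSO.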

The nature of assay [13]: BSK_BT_PBMCCytotoxicity: PBMC Cytotoxicity Assessment in the BioMAP Diversity Plus: BT Assay (AID 2284225).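 Further: PBMC viability measured by Alamar Blue dye reduction fluorescence.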 The settings on record: primary human B cells with PBMC. In a few lines: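 75,000 cells/well; cpd 1 h → SEB + TSST-1 (20 ng/mL final each) → 90 h → Alamar Blue 6 h → fluor. 546/580 nm. DMSO = neg. control/baseline.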
Read-out in assay [14]: Secreted IgG (sIgG), gene 3500
The assay can be described thus: BSK_BT_sIgG: BioMAP Diversity Plus: BT Assay for Secreted IgG (sIgG) Biomarker Activity (AID 2284226). The settings on record: primary human B cells with PBMC. In a few lines:
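B cells co-cultured with PBMC were dosed with chemical and secreted IgG quantified by ELISA at 24 h. Activity was fitted in the positive direction relative to DMSO as negative control and baseline.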

Assay [15] can be described thus: BSK_BT_Bcell_Proliferation: Viability Assessment in the BioMAP Diversity Plus: BT Assay for B cell Proliferation (AID 2284227). The settings on record: primary human B cells with PBMC. Put shortly:
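Human B cells co-cultured with PBMC were dosed with test chemicals and relative cell number was quantified by SRB staining at 72 h. Cells were fixed in 10% TCA, stained with 0.1% SRB and read at 560 nm. Activity was fitted in the positive direction against DMSO.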

Read-out in assay [16]: Interleukin 6 (IL6), IL6 (gene 3569)
The assay can be described thus: BSK_BT_xIL6: BioMAP Diversity Plus: BT Assay for Interleukin 6 (IL6) Biomarker Activity (AID 2284228). The settings on record: primary human B cells with PBMC. Put shortly:
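Human B cell/PBMC co-culture; secreted IL-6 quantified by Luminex xMAP 24 h after chemical dosing, fitted relative to DMSO. Parallel PBMC viability by Alamar Blue after 1 h pretreatment, 20 ng/mL SEB and TSST-1, 90 h incubation.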

Read-out in assay [17]: Interleukin 17A (IL17A), IL17A (gene 3605)
The assay can be described thus: BSK_BT_xIL17A: BioMAP Diversity Plus: BT Assay for Interleukin 17A (IL17A) Biomarker Activity (AID 2284229). The settings on record: primary human B cells with PBMC. In a few lines:
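Co-culture of human B cells and PBMC, dosed for 24 h in 96-well format. Secreted IL-17A measured with Luminex xMAP; gain-direction fitting against DMSO as baseline.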

Read-out in assay [18]: Tumor necrosis factor (Homo sapiens) (UniProt P01375)
Put plainly: BSK_BT_xTNFa: BioMAP Diversity Plus: BT Assay for Tumor necrosis factor alpha (TNF-alpha) Biomarker Activity (AID 2284230). The settings on record: primary human B cells with PBMC. In a few lines:
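B cells with PBMC in co-culture, dosed and sampled at 24 h; secreted TNF-alpha measured by Luminex xMAP bead assay. Activity fitted in the gain direction against DMSO as negative control and baseline.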

Read-out in assay [19]: Vascular cell adhesion molecule 1 (VCAM1), VCAM1 (gene 7412)
The assay can be described thus: BSK_MyoF_VCAM1: BioMAP Diversity Plus: MyoF Assay for Vascular cell adhesion molecule 1 (VCAM1) Biomarker Activity (AID 2284231). The settings on record: primary human lung fibroblasts. In a few lines: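 Primary human lung fibroblasts (BioMAP MyoF system) dosed with chemical, VCAM-1 measured by ELISA 24 hours later. Fitted in the positive direction against DMSO; parallel SRB staining assessed cytotoxicity.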

The nature of assay [20]: UKN4_HCS_LUHMES_cell_viability: Viability Assessment in the University of Konstanz (UKN) Leist Lab Neurite Outgrowth Assay in human LUHMES cells (UKN4) (AID 2284232). Put shortly: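 LUHMES cells differentiated 2 days, replated without cAMP/GDNF, then exposed to compounds for 24 h from attachment. Viability read by high-content fluorescence imaging after 30 min live-staining with H-33342 and calcein-AM; bidirectional fit relative to DMSO baseline.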

Results filed as inconclusive are left out. Active and inactive are the calls of the source. How the source made its calls, unless noted: active means hit-call score of the fitted dose curve at least 0.9, where 1 is the maximum; inactive means score below 0.9.

Sequence of Tumor necrosis factor (Homo sapiens) (P01375 whole entry, looked up): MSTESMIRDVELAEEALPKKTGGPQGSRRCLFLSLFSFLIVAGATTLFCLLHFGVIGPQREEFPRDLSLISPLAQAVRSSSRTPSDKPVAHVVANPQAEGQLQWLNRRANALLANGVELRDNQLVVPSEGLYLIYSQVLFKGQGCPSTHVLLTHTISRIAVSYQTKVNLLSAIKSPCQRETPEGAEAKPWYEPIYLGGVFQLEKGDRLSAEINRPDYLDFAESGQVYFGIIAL

For the molecule `S=C(S)NCCNC(=S)S.[Mn+2].[S-]C([S-])=NCCN=C([S-])[S-].[Zn+2]`, the result in assay [1], in assay [2], in [3], in assay [4], in [5] and in assay [6] was inactive. The result in assay [7] was inactive.
Consider `O=C(O)c1ccccc1`, for which the molecule was called inactive in assay [1], in assay [2], in assay [3], in assay [4], in [5] and in assay [8]. The call in assay [6], in assay [9], in [10], in assay [11] and in assay [7] was inactive.
For the molecule `CCCN(CCC)C(=O)SCC`, the result in assay [1], in assay [3], in assay [4], in assay [5], in assay [6] and in assay [7] was inactive. For the same molecule, the outcome in assay [12] was inactive.
For the molecule `CC(=O)[C@H]1CC[C@H]2[C@@H]3CCC4=CC(=O)CC[C@]4(C)[C@H]3CC[C@]12C`, in assay [8], the result was inactive.
As usually defined, the AC50 is the midpoint of the concentration-response curve, whichever way the signal moves. As to `c1ccc2[nH]c(-c3cscn3)nc2c1`, in [8], the AC50 was 9.92 µM (active).
Take `N#CSCSc1nc2ccccc2s1`: the AC50 in [13] is 3.65 µM (active); in assay [14] it was 3.18 µM (active); in assay [15], 5.47 µM (active); in [16], 4.1 µM (active); in assay [17], 4.06 µM (active); in [18], 7.28 µM (active). The AC50 in assay [19] was 4.37 µM (active).
Turning to `CCC(C)OC(=O)N1CCCCC1CCO` (centres undefined), the outcome in assay [13], in [14], in assay [15], in [16], in assay [17] and in assay [18] was inactive. Further, in [19], the result was inactive.
Turning to `S=C([S-])NCCNC(=S)[S-].[Mn+2]`, the molecule was classed as inactive in assay [3], in [4], in assay [5], in [6], in assay [9] and in assay [10]. In addition, the outcome in [11] was inactive. Further, the AC50 in assay [20] is 3.31 µM (active).
For `CCN(CC)C(=O)c1cccc(C)c1`, the molecule was classed as inactive in [1], in assay [2], in assay [3], in assay [4], in assay [5] and in assay [6]. The outcome in [7] and in assay [12] was inactive.
As for `COCCO`, the result in [8], in assay [13], in assay [14], in [15], in assay [16] and in [17] was inactive. Further, the outcome in assay [18] and in assay [19] was inactive.
With `C#CCOC(=O)[C@@H](C)Oc1ccc(Oc2ncc(Cl)cc2F)cc1`, the outcome in assay [1], in assay [2], in assay [3], in [4], in assay [5] and in assay [6] was inactive. Moreover, the molecule was classed as inactive in assay [7]. Also, the AC50 in assay [12] was 50 µM (active).
Regarding `CC1(C)C(C=C(Cl)Cl)C1C(=O)OCc1cccc(Oc2ccccc2)c1` (centres undefined), the AC50 in assay [1] was 8.52 µM (active); in [2], 78.2 µM (active); in assay [3], 83.7 µM (active); in assay [4], 8.65 µM (active); in assay [5], 8.69 µM (active); in assay [6], 9.11 µM (active). In assay [11], the AC50 was 20.2 µM (active). Besides, the result in assay [8], in assay [9], in assay [10], in assay [7] and in [12] was inactive.
Consider `CC(C)(c1ccc(O)cc1)c1ccc(O)cc1`, for which the molecule was called inactive in assay [3] and in [12]. The AC50 in assay [4] is 50 µM (active); in [5], 50 µM (active); in [8] it was 50 µM (active); in assay [6], 50 µM (active); in assay [9] it was 77.3 µM (active); in assay [10], 78.8 µM (active). Further, the AC50 in assay [11] was 50 µM (active).
For `CSC(=O)c1cccc2nnsc12`, the molecule was classed as inactive in assay [1], in [2], in assay [3], in assay [4], in [5] and in [6]. For the same molecule, the call in [7] was inactive.
For the molecule `Cc1nn(C)c(Oc2ccccc2)c1C=NOCc1ccc(C(=O)OC(C)(C)C)cc1`, the AC50 was 0.00291 µM (active) in assay [1]; 0.0196 µM (active) in assay [2]; 0.0155 µM (active) in assay [3]; 0.00265 µM (active) in [4]; 0.00181 µM (active) in [5]; 0.0023 µM (active) in [6]. Also, the figures for the AC50 in [7] and in [12] were 0.00454 µM (active) and 7.65 µM (active), respectively.
